Test results taken from the supplement of paper PMC10600219.
Where a name gives a salt, the structure may show the parent alone. The full ranking holds about 2,800 compounds; the median of “cell viability relative to vehicle” is about 0.98, and the lowest 2% start at about 0.45. What follows is part of a selection rich in the lowest values, with near analogues and random picks from the rest.

Each compound was assayed on NCI-H2228 alectinib-DTP (assay: cell viability relative to vehicle (fraction of vehicle); NCI-H2228 is an ALK-positive lung cancer line and DTP means drug-tolerant persister; higher = less growth inhibition). Conditions: 100 nM; treatment time 6 days.
Outline: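 Values give cell viability as a fraction of vehicle-treated cells. Parental and drug-tolerant persister NCI-H2228 cells (persisters made with 1000 nM of a targeted drug for 13 days) were exposed in 384-well plates to the 3114-agent TargetMol anti-cancer compound library at 100 nM, with DMSO as vehicle. ATP was then read after 6 days by the CellTiter-Glo 3D Cell Viability Assay.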
Work on `CC(C)[C@]12O[C@H]1[C@@H]1O[C@]13[C@]1(O[C@H]1C[C@H]1C4=C(CC[C@@]13C)C(=O)OC4)[C@@H]2O` [Triptolide] yielded a cell viability of 0.133.
`CCCC(C)(C)c1ccc2c(c1)OC(C)(C)[C@@H]1CC=C(C)C[C@@H]21` gave a cell viability of 0.862.
Work on `Cc1ccc(/N=C/N(C)/C=N/c2ccc(C)cc2C)c(C)c1` [Amitraz] yielded a cell viability of 0.902.
Compound `COc1ccc2c(c[n+](C)c3c4cc5c(cc4ccc23)OCO5)c1OC` [Chelerythrine chloride] has a cell viability of 1.04.
In the case of `COc1ccc2c(c[n+](C)c3c4cc5c(cc4ccc23)OCO5)c1OC` [Chelerythrine], the cell viability was 1.03.
Compound `CC(=O)O[C@H]1C(=O)[C@@]2(C)[C@H]([C@H](OC(=O)c3ccccc3)[C@]3(O)C[C@H](O)C(C)=C1C3(C)C)[C@]1(OC(C)=O)CO[C@@H]1C[C@@H]2O` [Baccatin III] has a cell viability of 1.
For `C/C(=C\c1csc(C)n1)[C@@H]1C[C@@H]2O[C@@H]2CCC[C@H](C)[C@H](O)[C@@H](C)C(=O)C(C)(C)[C@@H](O)CC(=O)O1` [Epothilone A], the cell viability was 0.529.
Compound `C/C(=C\c1csc(C)n1)[C@@H]1C[C@@H]2O[C@]2(C)CCC[C@H](C)[C@H](O)[C@@H](C)C(=O)C(C)(C)[C@@H](O)CC(=O)O1` [Epothilone B] has a cell viability of 0.433.
For `C[C@@H]1C(=O)O[C@H]2[C@H](O)[C@@]34O[C@@H]5OC(=O)[C@H](O)[C@@]56[C@H](C(C)(C)C)[C@H](O)C(OC3=O)[C@]64[C@@]12O` (stereo partly specified) [Ginkgolide C], the cell viability was 0.969.
`C/C=C/c1cc(OC)c(OC)cc1OC` [alpha-Asarone] gave a cell viability of 0.92.
In the case of `NC[C@H](CC(=O)O)c1ccc(Cl)cc1` [(R)-baclofen], the cell viability was 1.07.
For `NCCc1c[nH]c2ccccc12` [Tryptamine], the cell viability was 1.12.
For `NCCCNCCCN` [Bis(3-aminopropyl)amine], the cell viability was 0.833.
`CC(=O)O[C@H]1C[C@H](O[C@H]2[C@@H](O)C[C@H](O[C@H]3[C@@H](O)C[C@H](O[C@H]4CC[C@@]5(C)[C@H](CC[C@@H]6[C@@H]5C[C@@H](O)[C@]5(C)[C@@H](C7=CC(=O)OC7)CC[C@]65O)C4)O[C@@H]3C)O[C@@H]2C)O[C@H](C)[C@H]1O[C@@H]1O[C@H](CO)[C@@H](O)[C@H](O)[C@H]1O` [Lanatoside C] gave a cell viability of 0.49.
For `CO[C@H]1C[C@H](O[C@H]2CC[C@]3(C)[C@H]4CC[C@]5(C)[C@@H](C6=CC(=O)OC6)CC[C@]5(O)[C@@H]4CC[C@]3(O)C2)O[C@H](C)[C@H]1O[C@@H]1O[C@H](CO)[C@@H](O)[C@H](O)[C@H]1O` [Periplocin], the cell viability was 0.443.
In the case of `CCC(C)C(=O)O[C@@H]1[C@@H](OC(C)=O)[C@]2(C)[C@H](C(C)=O)CC[C@@]23O[C@]32CC[C@H]3C[C@@H](O[C@H]4C[C@@H](OC)[C@H](O[C@@H]5O[C@H](C)[C@@H](O)[C@@H](OC)[C@H]5O)[C@@H](C)O4)CC[C@]3(C)[C@@H]12` (stereo partly specified) [Tenacissoside H], the cell viability was 1.14.
`NCC(CC(=O)O)c1ccccc1` (stereo unspecified) [Phenibut] was tested, and the cell viability was 1.03.
`COc1ccc2c(c1O)-c1c(OC)c(OC)cc3c1[C@H](C2)N(C)CC3` [(+)-Isocorydine hydrochloride] gave a cell viability of 0.9.
With `CCC12C=CCN3CC[C@@]4(c5ccc(OC)cc5N(C)[C@H]4[C@@](O)(C(=O)OC)[C@@H]1OC(C)=O)[C@@H]32` (stereo partly specified) [Vindoline] the cell viability was 1.1.
In the case of `N#CC(C#N)=Cc1ccc([N+](=O)[O-])c(O)c1`, the cell viability was 1.05.
Work on `C[C@H]1CCC/C=C/[C@@H]2C[C@H](O)C[C@H]2[C@H](O)/C=C/C(=O)O1` [Brefeldin A] yielded a cell viability of 0.0894.
`C[C@H]1C(=O)O[C@@H]2CCN3CC=C(COC(=O)[C@](C)(O)[C@]1(C)O)[C@H]23` [Monocrotaline] was tested, and the cell viability was 0.941.
`C[N+]1([O-])[C@@H]2CC(OC(=O)[C@H](CO)c3ccccc3)C[C@H]1[C@@H]1O[C@@H]12` (stereo partly specified) [Scopolamine N-oxide HBr] showed a cell viability of 1.07.
Compound `C[C@@H]1CCC=C2C(=O)C[C@H]3OOC(C)(C)[C@H]3[C@]21C` [Nardosinone] has a cell viability of 0.941.
`COc1ccc2c(c1)[nH]c1c(C)nccc12` [Harmine] gave a cell viability of 0.801.
Work on `Nc1ncnc2c1ccn2[C@@H]1O[C@H](CO)[C@@H](O)[C@H]1O` [Tubercidin] yielded a cell viability of 0.389.
Compound `CC(=O)Nc1ccc(OC[C@](C)(O)C(=O)Nc2ccc([N+](=O)[O-])c(C(F)(F)F)c2)cc1` [Andarine] has a cell viability of 0.917.
`C[C@H](CS(C)(=O)=O)n1ccc2c(C(F)(F)F)c(C#N)ccc21` showed a cell viability of 1.09.
`O=P(O)(NCCCl)NCCCl` [Palifosfamide] showed a cell viability of 1.17.
With `Cc1c(N[C@@H](c2nnc(-c3ccc(C#N)cc3)o2)[C@H](C)O)ccc(C#N)c1Cl` [Testolone] the cell viability was 1.21.
`C[C@]12CC[C@H](O)C[C@H]1CC[C@@H]1[C@@H]2CC[C@]2(C)[C@@H](c3ccc(=O)oc3)C[C@H]3O[C@]132` [Resibufogenin] was tested, and the cell viability was 1.07.
`C[C@]12CC[C@H](O)C[C@H]1CC[C@@H]1[C@@H]2CC[C@]2(C)[C@@H](c3ccc(=O)oc3)CC[C@]12O` [Bufalin] was tested, and the cell viability was 0.101.
`C[C@]12CC[C@H](O)C[C@@H]1CC[C@@H]1[C@@H]2CC[C@]2(C)C(=O)CC[C@@H]12` [Epiandrosterone] was tested, and the cell viability was 0.814.
For `CC(=O)O[C@H]1[C@H]2O[C@]23[C@@H]2CC[C@@H]4C[C@@H](O)CC[C@]4(C)[C@H]2CC[C@]3(C)[C@H]1c1ccc(=O)oc1` [Cinobufagin], the cell viability was 0.142.
Compound `C[C@]12CC[C@H](O)C[C@H]1CC[C@@H]1[C@@H]2CC[C@]2(C)[C@@](O)(c3ccoc3)CC[C@]12O` [Rostafuroxin] has a cell viability of 0.988.
`Cc1c(C(=O)Nc2cccc(C(F)(F)F)c2)cc(-c2ccccc2)n1CCCN1CCOCC1` was tested, and the cell viability was 0.946.
In the case of `Cc1ccccc1-n1c(Cn2cnc3c(N)ncnc32)nc2cccc(C)c2c1=O`, the cell viability was 1.07.
With `C=C1C2CC3(C1O)C1CC4C5(C)CCC(O)C4(C1N(CC)C5)C3CC2=O` (stereo unspecified) [Napellonine] the cell viability was 0.931.
Work on `CCO[C@H]1O[C@@H]2O[C@@]3(C)CC[C@H]4[C@H](C)CC[C@@H]([C@H]1C)[C@@]24OO3` [Arteether] yielded a cell viability of 0.856.
`CC(=O)OC(C)(C)/C=C/C(=O)[C@](C)(O)[C@H]1[C@H](O)C[C@@]2(C)[C@@H]3CC=C4[C@H](C[C@H](O)C(=O)C4(C)C)[C@]3(C)C(=O)C[C@]12C` [Cucurbitacin B] was tested, and the cell viability was 0.146.
Compound `COc1ccc2c(c1OC)CN1CCc3cc4c(cc3C1C2)OCO4` (stereo unspecified) [Tetrahydroberberine THB] has a cell viability of 1.01.
Work on `CC[C@@]1(O)C(=O)OCc2c1cc1n(c2=O)Cc2cc3ccccc3nc2-1` [(S)-(+)-Camptothecin] yielded a cell viability of 0.36.
With `CCc1c2c(nc3ccccc13)-c1cc3c(c(=O)n1C2)COC(=O)[C@]3(O)CC` [7-Ethylcamptothecin] the cell viability was 0.361.
In the case of `COc1ccc(/C=C/C=C2C(=O)NC(=O)NC2=O)cc1`, the cell viability was 0.972.
In the case of `N#C/C=C1/C=C[C@@H](O)[C@H](O)[C@H]1O[C@@H]1O[C@H](CO)[C@@H](O)[C@H](O)[C@H]1O` [Griffonin], the cell viability was 0.984.
With `Clc1ccc([C@]23CNC[C@H]2C3)cc1Cl` [Amitifadine hydrochloride] the cell viability was 1.06.
`CC(=O)O[C@H]1CC[C@H]2[C@@H]3CCC4=CC(=O)CCC4=C3C=C[C@]12C` [Trenbolone acetate] was tested, and the cell viability was 1.15.
Compound `N#C[C@H](O[C@@H]1O[C@H](CO[C@@H]2O[C@H](CO)[C@@H](O)[C@H](O)[C@H]2O)[C@@H](O)[C@H](O)[C@H]1O)c1ccccc1` [Amygdalin] has a cell viability of 0.879.
For `N#Cc1nn(-c2c(Cl)cc(C(F)(F)F)cc2Cl)c(N)c1[S+]([O-])C(F)(F)F` (stereo unspecified) [Fipronil], the cell viability was 0.905.
`CC1=C[C@H]2[C@@]3(O)[C@H](C)[C@@H](O)[C@]4(O)[C@H]([C@@H]3C=C(CO)C[C@]2(O)C1=O)C4(C)C` [Phorbol] showed a cell viability of 0.999.
Compound `O=C(/C=C/c1ccccc1)OC[C@H]1O[C@@H](O[C@@H]2OC=C[C@H]3[C@H](O)[C@@H]4O[C@]4(CO)[C@@H]23)[C@H](O)[C@@H](O)[C@@H]1O` [Picroside I] has a cell viability of 1.06.
